From PubChem BioAssay
EBV LMP1 NFkB: EBV LMP1-driven NF-kappaB luciferase reporter inhibitors, primary screen, cell-based, luminescence, single point; LMP1-induced NF-kappaB luciferase reporter cells; inhibition, % at 12.5 µM; 0.69% of 350,000 active; in the data active means inhibition above about 41%;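 further: 0% = neutral control wells and 100% = reference inhibitor control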
TROY signal inh: inhibitors of TROY-driven NF-kB signaling, primary screen, Q293 LMP1-TROYcd cells, NF-kB luciferase, uHTS | Q293 LMP1-TROYcd NF-kB luciferase reporter, 4 h | inhibition, % at 10 µM | 0.98% of 360,000 active;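 active means compounds whose plate-normalised and pattern-corrected inhibition of the luciferase reporter signal at the single screening dose is 50% or more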
TRPM1 prom inh: inhibitors of MITF-dependent TRPM1 promoter reporter, primary screen, cell-based, SK-MEL-5, single point, luciferase | SK-MEL-5 TRPM1 promoter luciferase, 24 h | inhibition, % at 12.5 µM | 0.83% of 330,000 active;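 active means mean inhibition across replicates of 60% or more, whatever share of single replicates reaches that level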
Shn3 3UTR inh: reduction of Shn3 3'UTR firefly luciferase signal, primary screen, Schnurri-3 inhibitor project, cell-based, Clone20 osteoblasts, set 2 | 0.52% of 360,000 active | inhibition, % at 12.5 µM | Clone20 osteoblast Shn3 3'UTR firefly luciferase, 24 h;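 active means mean inhibition of at least 75% with every replicate also reaching 75%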;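 further: 0% = median of neutral control wells and 100% = pilot-screen positive control compound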
TWEAK-Fn14 inh: inhibitors of TWEAK-Fn14 signaling, primary screen, luciferase reporter cells, uHTS | TWEAK-stimulated Fn14 reporter cells, luciferase luminescence, 8 h | inhibition, % at 10 µM | 2% of 360,000 active | AID 1159606, 2016; in the data active means inhibition above about 50%
Peg3 promoter: Peg3 promoter-driven luciferase inhibitors, primary screen, cell-based, HeLa, luciferase luminescence. HeLa PEG-Prom luciferase reporter, overnight. inhibition, % at 20 µM. 1.7% of 360,000 active. AID 588405, 2011;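 active means inhibition of at least 50% at 20 µM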
* = called active by the depositor; / = no result given. Rows were chosen to be rich in hits. Some 4.1% of all compounds tested hit in one or more screens of this group.

SMILES	EBV LMP1 NFkB	TROY signal inh	TRPM1 prom inh	Shn3 3UTR inh	TWEAK-Fn14 inh	Peg3 promoter
Cc1nc2ccccc2n1CC(O)COc1ccccc1Cl (stereo not drawn)	19	10	9	46	54*	-7
O=C(Nc1nc(-c2cc3ccccc3o2)cs1)c1ccc(S(=O)(=O)N2CCCC2)cc1	12	39	43	77	83*	-10
Cc1c(Cl)cccc1NC(=O)CC(C(=O)O)C1CCCO1 (stereo not drawn)	-5	3	1	4	-5	7
CC(C)CC(=O)/C=C/n1c(=S)oc2ccccc21	66*	15	76*	97*	99*	107*
O=C(NCCc1ccccc1)C1Cc2c(-c3ccccc3Oc3ccccc3)ccnc2O1 (stereo not drawn)	/	25	/	-8	25	42
CCn1cc(C(=O)NCc2ccc3c(c2)OCO3)c(=O)c2cc(F)c(N3CCN(C(=O)c4ccco4)CC3)cc21	21	40	16	51	54*	51*
Cc1ccnc(NC(=O)Nc2ccc3c(c2)N(C)C(=O)CS3)c1	-76	-13	-174	-124	52*	-117
O=C(OCc1ccc(Cl)c(Cl)c1)c1ccc[nH]1	-26	-24	-56	-2	-35	-217
O=C(CCC(=O)c1cccs1)OCc1ccc([N+](=O)[O-])cc1	4	-4	0	5	-8	3
O=C(/C=C/c1ccco1)NCC1(c2ccccc2)CCCC1	4	87*	-10	-26	89*	6
C/C(=N\Nc1ncnc2sc(C)c(C)c12)c1ccccn1	84*	23	67*	89*	73*	84*
CC(NC(=O)CN(c1cccc(C(F)(F)F)c1)S(C)(=O)=O)c1ccccc1 (stereo not drawn)	-4	3	-14	-4	-1	11
O=C1C=CC(=O)N1c1ccc2c(c1)C(NC(=O)C(F)(F)F)c1ccccc1-2 (stereo not drawn)	-5	-1	86*	71	16	102*
Cc1cccc(N(CC(=O)NC2CCCCC2)C(=O)CCC(=O)Nc2nccs2)c1	1	-5	2	-4	-20	7
CCCCN(CCCC)S(=O)(=O)c1ccc(NC(=O)c2ccc([N+](=O)[O-])cc2Cl)cc1	-5	31	13	78	63*	18
COc1ccc(NS(=O)(=O)c2cc(NC(=O)CNC(=O)c3cccc(OC)c3)ccc2C)cc1	-17	-12	69*	-8	-14	13
CN1C(c2ccccc2)=NO[C@]1(C)c1ccccc1	-3	-19	-5	4	2	-16
COc1ccc(NC(=O)Nc2cc(C)ccn2)cc1	32	-15	-6	0	39	-145
CCOc1ccccc1N1CCN(C(=O)CCNS(=O)(=O)c2ccccc2F)CC1	-7	4	-4	-1	4	8
CN(C)CCCN(C(=O)CCOc1ccccc1)c1nc2c(F)cccc2s1	34	21	16	9	33	50*
COc1ccc(NC(=O)CSc2nnc(-c3cccs3)n2-c2ccccc2)cc1	9	-27	0	-31	54*	15
COC(=O)C1CCN(C(=O)COC(=O)CSc2ccc(C(N)=O)cc2[N+](=O)[O-])CC1	-4	-17	6	-19	-10	6
C[C@@H]1COC(=O)[C@H](NC(=O)OCC2c3ccccc3-c3ccccc32)C/C=C\C[C@@H](CC(=O)N[C@@H](CO)Cc2ccccc2)C(=O)N1	4	2	6	72	2	-10
CCCN(C(=O)CSc1n[nH]c(-c2ccc(OC)cc2)n1)c1c(N)n(Cc2ccccc2)c(=O)[nH]c1=O	-1	-10	-1	-7	6	-41
O=C(O)c1ccc(NCc2nc3ccccc3n2Cc2ccccc2)cc1	2	-2	-4	16	-9	10
N#Cc1c(N)nc2c3c(sc(=N)c2c1N)NC(=O)CC3c1ccccc1 (stereo not drawn)	9	-13	6	-7	-22	23
CS(=O)(=O)N(CC(=O)N1CCOCC1)c1cccc(F)c1	-9	-3	-4	-7	5	2
